Results published in PubChem BioAssay (Tox21).
Values joined by “and” are separate entries in the source; they are usually repeats but may differ in a detail not shown here. Equal entries are not always repeated. Inconclusive results are not listed. A call without a number means that no potency is given here. Some structures have more than one record in an assay (separate samples or runs), and their calls can disagree. Active and inactive are the calls of the source. Unless noted, calls come from the whole dose curve; as a rule, active = well fitted curve in the direction sought with a large enough effect in the repeat runs; inconclusive = weak or mixed curves; inactive = no such curve, though single readings can be large; an effect the other way counts as inactive or inconclusive.

Legend:
[1] = qHTS assay to identify small molecule antagonists of the estrogen related receptor (ERR) signaling pathway from Tox21 library - cell viability counter screen (AID 1224834); note: nearly all actives have a fitted effect of over 30% in size; note: potency is the fitted concentration of half-maximal effect
Method in brief: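 Seeded ERR cells were rested 6 h at 37 C/5% CO2 before compounds, positive and negative controls or DMSO were added. Incubation continued for 17.5 h, and viability was then quantified by CellTiter-Fluor fluorescence.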

[2] = qHTS assay to identify small molecule agonists of the constitutive androstane receptor (CAR) signaling pathway - cell viability counter screen (AID 1224836); note: nearly all actives have a fitted effect of over 45% in size; note: potency is the fitted concentration of half-maximal effect
Method in brief: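 HepG2 cells stably carrying hCAR and a CYP2B6-2.2kb reporter were plated 4 h, then given compounds at 15 concentrations plus PK11195 (final 0.75 uM). After 23 h at 37 C, viability was read by CellTiter-Fluor fluorescence.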

[3] = qHTS assay to identify small molecule antagonists of the constitutive androstane receptor (CAR) signaling pathway - cell viability counter screen (AID 1224837); note: nearly all actives have a fitted effect of over 45% in size; note: potency is the fitted concentration of half-maximal effect
Method in brief: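 To flag cytotoxic false antagonists, HepG2 hCAR/CYP2B6-2.2kb cells were treated 23 hr with 15-concentration compound series and 50 nM CITCO at 37 C/5% CO2; CellTiter-Fluor fluorescence was the measured end point.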

[4] = qHTS assay to identify small molecule antagonists of the estrogen related receptor signaling pathway with the pleiotropic PPARgamma coactivator (PGC) from Tox21 10K library - cell viability counter screen (AID 1224840; active = well fitted cell-killing curve with a large enough effect in the repeat runs, not every such curve was filed as active; note: nearly all actives have a fitted effect of over 40% in size; note: potency is the fitted concentration of half-maximal effect)
Method in brief: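 Seeded PGC/ERR cells (2,000/well, 6 h, 37 C/5% CO2) get compound by pin tool; 17.5 h incubation at 37 C; CellTiter-Fluor added, 30 min, fluorescence measured.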

[5] = biological target: Thyrotropin receptor (Homo sapiens) (UniProt P16473); test: qHTS assay to identify small molecule agonists of the thyroid stimulating hormone receptor (TSHR) signaling pathway (AID 1224843; calls by dose curve; note: nearly all actives have a fitted effect of over 45% in size)
Thyrotropin receptor (Homo sapiens), sequence (P16473 whole entry, looked up): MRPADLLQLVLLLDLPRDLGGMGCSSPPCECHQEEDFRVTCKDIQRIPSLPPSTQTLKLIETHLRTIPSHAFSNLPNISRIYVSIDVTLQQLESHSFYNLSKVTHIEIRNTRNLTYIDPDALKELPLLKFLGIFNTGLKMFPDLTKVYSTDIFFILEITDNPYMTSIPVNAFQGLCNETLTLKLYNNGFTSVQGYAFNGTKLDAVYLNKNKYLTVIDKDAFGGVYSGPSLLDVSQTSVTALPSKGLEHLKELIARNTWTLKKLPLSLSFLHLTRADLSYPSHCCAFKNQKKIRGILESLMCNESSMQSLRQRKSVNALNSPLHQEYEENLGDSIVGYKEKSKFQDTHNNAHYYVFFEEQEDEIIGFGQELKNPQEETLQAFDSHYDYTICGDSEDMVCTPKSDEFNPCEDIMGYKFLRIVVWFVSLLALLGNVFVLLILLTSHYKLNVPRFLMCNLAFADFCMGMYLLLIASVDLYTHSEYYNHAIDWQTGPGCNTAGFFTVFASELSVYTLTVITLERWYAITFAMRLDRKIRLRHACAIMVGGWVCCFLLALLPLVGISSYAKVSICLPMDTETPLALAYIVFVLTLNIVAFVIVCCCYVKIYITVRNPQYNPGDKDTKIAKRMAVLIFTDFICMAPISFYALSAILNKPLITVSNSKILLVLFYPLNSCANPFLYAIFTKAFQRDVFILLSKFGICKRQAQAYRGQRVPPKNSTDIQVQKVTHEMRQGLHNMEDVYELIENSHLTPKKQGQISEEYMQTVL
Method in brief: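 Using 15 concentrations per compound in triplicate, cAMP production was monitored in TSHR-HEK293 cells after 30 min compound incubation at RT; HTRF reagents followed, with fluorescence intensity recorded after 1 h.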

[6] = qHTS assay to identify small molecule agonists of the hypoxia (HIF-1) signaling pathway - cell viability counter screen (AID 1224844; calls by dose curve; note: nearly all actives have a fitted effect of over 50% in size; note: potency is the fitted concentration of half-maximal effect)
Method in brief: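 HRE-bla ME-180; 0.5% dFBS; cpd 17 h, 37C, 5% CO2; CellTiter-Glo lum., 30 min RT, post-FRET read, same wells.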

[7] = qHTS assay to identify small molecule agonists of H2AX (AID 1224845; active = well fitted activation curve with a large enough effect in the signal ratio in the repeat runs, not every such curve was filed as active; the % refers to the signal ratio; note: potency is the fitted concentration of half-maximal effect)
Method in brief: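 Wild-type CHO-K1 cells plated overnight, then exposed 3 hr at 37C to compounds at 15 concentrations (0.76% DMSO). Lysed, then HTRF anti-pH2AX(S139)-cryptate/anti-H2AX-d2 detection after 24 hr at room temperature; emissions 665 and 620 nm.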

[8] = qHTS assay to identify small molecule agonists of the hypoxia (HIF-1) signaling pathway (AID 1224846; active = well fitted activation curve with a large enough effect in the signal ratio in the repeat runs, not every such curve was filed as active; the % refers to the signal ratio; note: potency is the fitted concentration of half-maximal effect)
Method in brief: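 Reporter induction in HRE-bla ME-180 cells is taken as agonism: cells sit 5 hrs after plating, receive compounds or DMSO only, incubate 17 hrs at 37C under 5% CO2, and are loaded with CCF4-AM for beta-lactamase FRET measurement.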

[9] = qHTS assay to identify small molecule agonists of H2AX - cell viability counter screen (AID 1224847; calls by dose curve; note: nearly all actives have a fitted effect of over 30% in size; note: potency is the fitted concentration of half-maximal effect)
Method in brief: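 Wild-type CHO-K1 cells (10% FBS medium) were plated overnight at 37C, exposed to compounds at 15 concentrations for 3 hr at 37C (0.76% DMSO final), and viability was read as CellTiter-Glo luminescence after 30 min at room temperature.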

[10] = qHTS RealTime-Glo MT Cell Viability Assay in HepG2 cells - 24 hour (AID 1224867); note: nearly all actives have a fitted effect of over 50% in size; note: potency is the fitted concentration of half-maximal effect
Method in brief: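 Luminescence read-out: viable HepG2 cells reduce a prosubstrate to a NanoLuc substrate, giving a signal proportional to live cell number. Reads taken at 0, 8, 16, 24, 32 and 40 h of compound exposure at 37 C.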

[11] = A CellTox Green Cytotoxicity Assay to monitor cytotoxicity in HEK293 cells - 0 hour (AID 1224869); note: nearly all actives have a fitted effect of over 50% in size
Method in brief: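 Tox21 screen in HEK293: membrane-impermeant cyanine dye fluoresces on binding dead-cell DNA; compound pinned 5 h post-seeding, plates held at 37 C, signal read repeatedly through 40 h.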

[12] = qHTS RealTime-Glo MT Cell Viability Assay in HEK293 cells - 32 hour (AID 1224868); note: nearly all actives have a fitted effect of over 50% in size; note: potency is the fitted concentration of half-maximal effect
Method in brief: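 Nonlytic real-time viability readout: viable cells convert prosubstrate to NanoLuc substrate, giving luminescence proportional to live cell number. HEK293, 600 cells/well, compound added after 5 h, continuous culture at 37 C.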

[13] = qHTS assay to identify small molecule antagonists of the estrogen related receptor signaling pathway with the pleiotropic PPARgamma coactivator (PGC) from Tox21 10K library (AID 1224841; call rule not given here; note: potency is the fitted concentration of half-maximal effect)
Method in brief: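 Test chemicals dissolved in DMSO were applied to pre-incubated (6 h) PGC/ERR cells at 2,000 cells/well for an 18 h, 37 C treatment; reporter luminescence was then read using One-Glo.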

[14] = qHTS assay to identify small molecule agonists of the estrogen related receptor signaling pathway with the pleiotropic PPARgamma coactivator (PGC) from Tox21 10K library (AID 1224842); note: nearly all actives have a fitted effect of over 15% in size
Method in brief: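 PGC/ERR reporter cells (NTP line) were seeded 2,000 per well, rested 6 h at 37 C/5% CO2, then pin-dosed with compounds in DMSO for 18 h at 37 C; luciferase read by One-Glo luminescence after 30 min at room temperature.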

[15] = qHTS assay to identify small molecule antagonists of the estrogen related receptor (ERR) signaling pathway from Tox21 library (AID 1224848); note: nearly all actives have a fitted effect of over 50% in size; note: potency is the fitted concentration of half-maximal effect
Method in brief: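 Tox21 10K compounds in DMSO tested for ERR pathway antagonism in NTP's ERR cell line; 18 h, 37 C exposure; ONE-Glo luminescence.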

[16] = qHTS assay to identify small molecule agonists of the estrogen related receptor (ERR) signaling pathway from Tox21 library (AID 1224849; calls by dose curve; note: nearly all actives have a fitted effect of over 15% in size); settings: ERR reporter cell line, ONE-Glo luciferase, 18 h; at 92.4 µM (top of the series) unless noted
Method in brief: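 Tox21 compounds tested for ERR agonism in an NTP reporter cell line: 18 h treatment at 37 C, then ONE-Glo luminescence.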

[17] = qHTS RealTime-Glo MT Cell Viability Assay in HepG2 cells - 40 hour (AID 1224870); note: nearly all actives have a fitted effect of over 50% in size; note: potency is the fitted concentration of half-maximal effect
Method in brief: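 HepG2 cells mixed with RealTime-Glo MT reagents (NanoLuc plus cell-permeant prosubstrate) were seeded at 600 cells/well, incubated 5 h at 37 C/5% CO2, then pinned with compounds in DMSO; nonlytic luminescence tracked viability during 40 h treatment.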

[18] = biological target: Nuclear receptor subfamily 1 group I member 3 (Homo sapiens) (UniProt Q14994); test: qHTS assay to identify small molecule antagonists of the constitutive androstane receptor (CAR) signaling pathway (AID 1224838); note: nearly all actives have a fitted effect of over 40% in size
Nuclear receptor subfamily 1 group I member 3 (Homo sapiens), sequence (Q14994 whole entry, looked up): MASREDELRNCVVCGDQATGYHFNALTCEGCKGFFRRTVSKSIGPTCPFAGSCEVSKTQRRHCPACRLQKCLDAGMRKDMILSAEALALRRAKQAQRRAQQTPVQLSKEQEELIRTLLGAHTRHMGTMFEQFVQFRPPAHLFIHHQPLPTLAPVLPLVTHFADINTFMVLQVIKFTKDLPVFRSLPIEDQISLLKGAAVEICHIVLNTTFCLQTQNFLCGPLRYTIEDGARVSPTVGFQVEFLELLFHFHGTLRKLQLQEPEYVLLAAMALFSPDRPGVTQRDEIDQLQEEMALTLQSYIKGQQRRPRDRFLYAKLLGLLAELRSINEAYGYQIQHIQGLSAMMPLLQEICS
Method in brief: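 Human hepatoma HepG2 cells expressing hCAR and a CYP2B6 promoter (2.2 kb) luciferase construct; compound titration (15 points) with 50 nM CITCO final, 24 h at 37 C/5% CO2; luminescence via ONE-Glo after 30 min at room temperature.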

[19] = biological target: Nuclear receptor subfamily 1 group I member 3 (Homo sapiens) (UniProt Q14994); test: qHTS assay to identify small molecule agonists of the constitutive androstane receptor (CAR) signaling pathway (AID 1224839); note: nearly all actives have a fitted effect of over 15% in size; note: potency is the fitted concentration of half-maximal effect;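 for activation: HepG2 cells stably carrying human CAR and a CYP2B6 luciferase reporter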
Method in brief: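 HepG2 cells stably expressing hCAR and a CYP2B6-2.2kb luciferase reporter were treated with compounds at 15 concentrations plus 0.75 uM PK11195 (final) for 24 h at 37 C; luminescence was read after ONE-Glo addition.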

Row | SMILES | Potency [1] | Potency [2] | Potency [3] | Potency [4] | Potency [5] | Potency [6] | Potency [7] | Potency [8] | Potency [9] | Potency [10] | Potency [11] | Potency [12] | Potency [13] | Potency [14] | Potency [15] | activity change, positive = activation [16] | Potency [17] | Potency [18] | Potency [19]
1 | CC(C)=CCN1CC[C@@]2(C)c3cc(O)ccc3C[C@@H]1[C@@H]2C | inactive | inactive | inactive | inactive | inactive | inactive | inactive | inactive | inactive | inactive | inactive | – | – | – | – | – | – | – | –
2 | O.O.O.O.O.O.O=S(=O)([O-])[O-].[Ni+2] | inactive | inactive | inactive | inactive | – | inactive | inactive | inactive | inactive | – | inactive | inactive | – | – | – | – | – | – | –
3 | CCCC[N+]1(C)CCCC1 (tested in a mixture with another compound) | inactive | inactive | – | inactive | – | inactive | inactive | inactive | inactive | inactive | inactive | inactive | – | – | – | – | – | – | –
4 | CCC(C)Nc1c([N+](=O)[O-])cc(C(C)(C)C)cc1[N+](=O)[O-] (stereo not given) | inactive | – | inactive | inactive | – | inactive | inactive | inactive | – | inactive | inactive | inactive | inactive | inactive | inactive | 11.9% (inactive) | inactive | – | –
5 | CCC[CH2][Sn]([CH2]CCC)([O]C(C)=O)[O]C(C)=O | 138 nM (active) | 0.437 µM (active) | 0.437 µM (active) | 138 nM (active) | inactive | 986 nM (active) | 0.906 µM (active) | – | inactive | 0.278 µM (active) | inactive | – | 34.7 nM (active) | inactive | 0.0617 µM (active) | -79.9% (inactive) | 0.175 µM (active) | – | –
6 | CCCCn1cc[n+](C)c1 (tested in a mixture with another compound) | inactive | inactive | inactive | inactive | – | inactive | inactive | inactive | inactive | – | inactive | inactive | – | – | – | – | – | – | –
7 | O.O.O.O.O.O.O.O=S(=O)([O-])[O-].[Co+2] | inactive | inactive | inactive | inactive | – | inactive | inactive | – | inactive | inactive | inactive | inactive | – | – | – | – | inactive | – | –
8 | CC(=O)[O-].CC(=O)[O-].[Co+2] | inactive | inactive | inactive | inactive | – | inactive | inactive | 21.9 µM (active) | inactive | inactive | inactive | inactive | – | – | – | – | inactive | – | –
9 | [O-][Cl+3]([O-])([O-])O | inactive | inactive | inactive | inactive | – | inactive | inactive | inactive | inactive | – | inactive | – | – | – | – | – | inactive | – | –
10 | Brc1ccc(Oc2ccc(Br)cc2Br)c(Br)c1 | inactive | – | inactive | inactive | – | inactive | inactive | – | 113 µM (active) | inactive | inactive | 49 µM (active) | inactive | – | inactive | 13% (inactive) | inactive | inactive | 54.5 µM (active)
11 | Brc1cccc(-c2ccccc2)c1 | inactive | – | inactive | inactive | – | inactive | – | inactive | – | inactive | inactive | – | inactive | inactive | inactive | -0.973% (inactive) | – | inactive | inactive
12 | CCNS(=O)(=O)C(F)(F)C(F)(F)C(F)(F)C(F)(F)C(F)(F)C(F)(F)C(F)(F)C(F)(F)F | inactive | inactive | – | inactive | – | inactive | inactive | inactive | inactive | – | inactive | inactive | inactive | inactive | inactive | -10.2% (inactive) | inactive | inactive | inactive
13 | O=C1C(Cl)=C(Cl)C(=O)C(Cl)=C1Cl | 34.2 µM (active) and 30.6 µM (active) | – | inactive | 54.3 µM (active) and inactive | – | 54.8 µM (active) and 38.9 µM (active) | – | – | inactive | – | inactive | 24.5 µM (active) and 19.5 µM (active) | 60.9 µM (active) and inactive | inactive | 24.3 µM (active) | -23.7% (inactive) and -49% (inactive) | – | inactive | inactive
14 | CC(=O)[O-].CC(=O)[O-].O.O.O.[Pb+2] | inactive | – | inactive | inactive | – | inactive | inactive | inactive | inactive | inactive | inactive | – | – | – | – | – | inactive | – | –
15 | CC(=O)[O-].CC(=O)[O-].CC(=O)[O-].[Cr+3] | inactive | inactive | inactive | inactive | – | inactive | inactive | inactive | inactive | inactive | inactive | inactive | – | – | – | – | inactive | – | –
16 | [Cl-].[Cl-].[Sn+2] | inactive | inactive | inactive | inactive | – | inactive | inactive | inactive | inactive | inactive | inactive | – | – | – | – | – | – | – | –
17 | CN | inactive | inactive | – | inactive | inactive | inactive | inactive | inactive | inactive | inactive | inactive | – | – | – | – | – | inactive | inactive | inactive
